# Data: the supplement of paper PMC3545927
# This is one part of the list. The true hit rate is not given.
# Target: furin, P09958
# Assay: furin cleavage Z-score vs untreated control; higher = more cleavage, active = 3.5 or more, inactive = 1 or less, 8 variable residues between constant flanks
# Outline: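 The cleavage Z-score is the log read count relative to furin-free reactions, lowess-adjusted and scaled by median absolute deviation. Counts came from sequencing DNA released from bead-bound 8-mer peptide–cDNA fusions after digestion with purified furin for 7.5, 15 or 30 min.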
# 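Also: purified furin at 1:10 enzyme:substrate in 50 mM HEPES pH 7.5.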
# Chain of furin, P09958 (P09958 whole entry): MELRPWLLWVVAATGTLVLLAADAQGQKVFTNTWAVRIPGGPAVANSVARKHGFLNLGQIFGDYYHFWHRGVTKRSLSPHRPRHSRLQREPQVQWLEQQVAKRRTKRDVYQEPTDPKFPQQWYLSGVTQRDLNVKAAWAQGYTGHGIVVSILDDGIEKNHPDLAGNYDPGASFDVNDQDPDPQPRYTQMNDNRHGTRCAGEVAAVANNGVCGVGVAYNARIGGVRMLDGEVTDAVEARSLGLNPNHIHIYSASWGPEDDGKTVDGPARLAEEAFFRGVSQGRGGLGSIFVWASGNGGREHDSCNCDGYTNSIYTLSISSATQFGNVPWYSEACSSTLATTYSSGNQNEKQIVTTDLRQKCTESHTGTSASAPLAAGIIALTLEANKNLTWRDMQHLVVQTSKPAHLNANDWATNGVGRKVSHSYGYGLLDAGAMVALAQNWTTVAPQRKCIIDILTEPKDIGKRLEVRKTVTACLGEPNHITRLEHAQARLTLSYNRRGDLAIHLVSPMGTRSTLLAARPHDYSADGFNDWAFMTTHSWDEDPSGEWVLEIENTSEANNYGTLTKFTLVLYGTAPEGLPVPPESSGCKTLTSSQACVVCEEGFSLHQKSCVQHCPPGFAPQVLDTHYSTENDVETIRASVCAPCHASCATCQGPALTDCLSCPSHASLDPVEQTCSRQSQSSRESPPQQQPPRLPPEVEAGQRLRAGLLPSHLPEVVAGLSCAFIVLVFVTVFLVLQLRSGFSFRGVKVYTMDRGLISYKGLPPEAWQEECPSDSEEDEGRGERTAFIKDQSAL
Sequence,furin cleavage Z-score (7.5 min),furin cleavage Z-score (15 min),furin cleavage Z-score (30 min)
CAEQVTSTWVAGNASASA [HC2182],1.33,-1.99 (inactive),0.572 (inactive)
CAVVCCSSSYAGNASASA [HC2057],0.153 (inactive),-0.457 (inactive),-1.02 (inactive)
CAVKPRPARSAGNASASA [FS-1499],10.9 (active),11.1 (active),7.25 (active)
CAVPESDAAAAGNASASA [HC1128],-0.849 (inactive),-1.42 (inactive),-1.68 (inactive)
CADLGRPARSAGNASASA [FS-1447],-0.204 (inactive),-0.114 (inactive),1.88
CAVPRRPARAAGNASASA [FS-150],9.11 (active),8.34 (active),7.62 (active)
CARLRKQARAAGNASASA [FS-2711],0.606 (inactive),1.95,3
CALPRRPARSAGNASASA [FS-1231],5.68 (active),6.25 (active),4.95 (active)
CAVTPCAAEEAGNASASA [HC1376],-0.828 (inactive),-1.48 (inactive),-0.78 (inactive)
CARFPRAYSYAGNASASA [FS-2924],-0.296 (inactive),0.732 (inactive),4.36 (active)
CASTPCSAHPAGNASASA [HC2579],-0.671 (inactive),0.373 (inactive),0.672 (inactive)
CARLDRSYSYAGNASASA [FS-2986],0.288 (inactive),-0.0412 (inactive),-1.47 (inactive)
CARFPRTWWQAGNASASA [FS-1949],0.217 (inactive),-0.0617 (inactive),0.886 (inactive)
CAVVCCSTSYAGNASASA [HC2058],1.72,0.804 (inactive),2.04
CAVVCCMMSYAGNASASA [HC108],0.208 (inactive),0.787 (inactive),1.59
CARFPRAAHPAGNASASA [FS-2139],3.15,2.75,4.11 (active)
CAVVCCSYSYAGNASASA [HC2049],0.949 (inactive),0.0975 (inactive),-1.13 (inactive)
CARFKRQTSYAGNASASA [FS-2923],8.28 (active),8.05 (active),8.39 (active)
CAMWECSQHLAGNASASA [HC1688],0.266 (inactive),1.15,1.3
CADTPCSGSWAGNASASA [HC1831],-0.725 (inactive),-0.574 (inactive),-0.127 (inactive)
CALGVRVCEKAGNASASA [HC1453],-0.269 (inactive),-0.873 (inactive),-1.56 (inactive)
CAIAAAGQLDAGNASASA [HC1640],0.168 (inactive),-0.469 (inactive),-1.87 (inactive)

Sequence,furin cleavage Z-score (7.5 min),furin cleavage Z-score (15 min),furin cleavage Z-score (30 min)
CASRDRRRREAGNASASA [FS-195],10.8 (active),10.8 (active),7.22 (active)
CAKRSRRIRPAGNASASA [FS-1461],-0.256 (inactive),1.6,0.134 (inactive)
CAKRLRRRREAGNASASA [FS-1224],6.7 (active),5.88 (active),4.7 (active)
CAKRARVVREAGNASASA [FS-262],9.07 (active),8.16 (active),7.16 (active)
CAFLATCINGAGNASASA [HC695],-1 (inactive),-1.97 (inactive),0.404 (inactive)
CALVGSATLCAGNASASA [HC293],-0.853 (inactive),-0.387 (inactive),-0.923 (inactive)
CARREVPCHRAGNASASA [HC2433],0.899 (inactive),1.63,1.91
CAREPRLVGGAGNASASA [FS-2136],-1.44 (inactive),-0.28 (inactive),0.256 (inactive)
CAATCINGVCAGNASASA [HC696],-1.44 (inactive),-0.421 (inactive),-0.171 (inactive)
CARHGRRRRHAGNASASA [FS-1156],10.6 (active),11.5 (active),8.22 (active)
CAAAARRRRHAGNASASA [FS-638],5.47 (active),5.84 (active),3.86 (active)
CATRRRTPRPAGNASASA [FS-1293],-0.0603 (inactive),-0.269 (inactive),0.573 (inactive)
CASTRRRPRHAGNASASA [FS-1170],4.52 (active),3.46,2.74
CARPGRLDRHAGNASASA [FS-917],1.02,-0.871 (inactive),0.899 (inactive)
CAFVAPGERPAGNASASA [HC911],-1.27 (inactive),-0.656 (inactive),-0.848 (inactive)
CAAAWETARHAGNASASA [HC1568],0.137 (inactive),0.318 (inactive),-0.358 (inactive)
CAFSPRRHWTAGNASASA [HC307],0.332 (inactive),-0.669 (inactive),-0.85 (inactive)
CAYRCRRPRHAGNASASA [FS-1621],0.22 (inactive),1.07,0.99 (inactive)
CAFQNRRARHAGNASASA [FS-1589],9.77 (active),11.1 (active),10.3 (active)
CATWVLVGGVAGNASASA [HC990],0.127 (inactive),-1.42 (inactive),0.528 (inactive)
CAAYAAQGYKAGNASASA [HC782],-0.0157 (inactive),-1.07 (inactive),-0.556 (inactive)
